Sampled rows, rich in hits. Any-hit rate of the full collection: about 1.3%.
VACV mCherry inh – qHTS for Stage-Specific Inhibitors of Vaccinia Orthopoxvirus: mCherry Reporter Primary qHTS; Vaccinia virus mCherry reporter infection, fluorescence; Potency, µM (highest dose often 36.5 µM), most hits filed as inhibitors; actives 0.63% (n = 310,000); AID 720579, 2013; calls by dose curve; tested in A549 cells; also: nearly all actives have a fitted effect of over 35% in size
AmpC no deterg – qHTS Inhibitors of AmpC Beta-Lactamase (assay without detergent); P00811; AmpC nitrocefin hydrolysis, absorbance 480 nm, 0.0001% Triton; Potency, µM (series often up to 57.1 µM), most hits filed as inhibitors; actives 0.52% (n = 330,000); AID 485341, 2010; also: nearly all actives have a fitted effect of over 20% in size
Target sequence (P00811 whole entry, looked up): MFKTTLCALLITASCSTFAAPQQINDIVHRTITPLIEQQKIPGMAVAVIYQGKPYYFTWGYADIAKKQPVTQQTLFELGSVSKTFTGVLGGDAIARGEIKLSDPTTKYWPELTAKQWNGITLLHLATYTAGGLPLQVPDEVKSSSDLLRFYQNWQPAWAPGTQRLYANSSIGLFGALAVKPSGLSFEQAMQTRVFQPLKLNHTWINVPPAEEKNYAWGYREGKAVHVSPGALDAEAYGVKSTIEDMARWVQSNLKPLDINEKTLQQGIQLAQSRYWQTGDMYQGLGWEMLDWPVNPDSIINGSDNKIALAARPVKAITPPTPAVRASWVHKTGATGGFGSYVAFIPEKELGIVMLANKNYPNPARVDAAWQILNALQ
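AmpC (5.3 nM in the dispensed reagent) in 20 mM phosphate pH 7.0 with 0.01% (detergent screen) or 0.0001% Triton X-100 was preincubated with compounds for 15 min at room temperature. Nitrocefin was then added from an 800 uM solution, and hydrolysis was followed at 480 nm.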
AMA1 RON2 block – qHTS for Inhibitors of AMA1-RON; Towards Development of Antimalarial Drug Lead: Primary Screen | AlphaScreen AMA1-biotinylated RON2 peptide binding | Plasmodium falciparum AMA1 (3D7) - RON2 peptide interaction | Potency, µM (highest dose often 58.2 µM), actives largely listed as inhibitors | actives 0.2% (n = 360,000); also: nearly all actives have a fitted effect of over 45% in size
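AMA1 (3D7) with his tag at 25 nM final met compounds first, then biotinylated RON2 peptide at 25 nM; detection used donor plus acceptor beads, 10 µg/mL apiece, read by AlphaScreen after 30 min at room temperature.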
AmpC inh detg – qHTS Inhibitors of AmpC Beta-Lactamase (assay with detergent). P00811. AmpC hydrolysis of nitrocefin, absorbance 480 nm, 0.01% Triton. Potency, µM (series often up to 114 µM), usual class: inhibitors. actives 0.041% (n = 370,000); also: nearly all actives have a fitted effect of over 25% in size
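AmpC (5.3 nM in the dispensed reagent) in 20 mM phosphate pH 7.0 with 0.01% (detergent screen) or 0.0001% Triton X-100 was preincubated with compounds for 15 min at room temperature. Nitrocefin was then added from an 800 uM solution, and hydrolysis was followed at 480 nm.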
VACV Venus inh – qHTS for Stage-Specific Inhibitors of Vaccinia Orthopoxvirus: Venus Reporter Primary qHTS; Vaccinia virus Venus reporter expression, fluorescence; Potency, µM (top dose mostly 36.5 µM), most hits filed as inhibitors; actives 0.46% (n = 330,000); AID 720580, 2013; calls by dose curve; tested in A549 cells; also: nearly all actives have a fitted effect of over 30% in size
SARS PLpro yeast – qHTS of Yeast-based Assay for SARS-CoV PLP. actives 0.19% (n = 330,000). Potency, µM (top dose mostly 32.9 µM), hits mostly activators. S. cerevisiae expressing SARS-CoV PLpro, growth rescue; calls by dose curve; also: nearly all actives have a fitted effect of over 55% in size
Each line names hits and unclear results; the compound was inactive in the other large screens. Unless noted, calls follow the shape of the dose curve; as a rule, active = well fitted curve in the direction sought with a large enough effect; inconclusive = small, poorly fitted or top-dose-only effect, or another doubt; inactive = no such curve, though single readings can be large; an effect the other way counts as inactive or inconclusive.

O=C(CCCN1C(=O)/C(=C/c2ccccc2Cl)SC1=S)NNC(=O)c1ccncc1	none
COc1ccc(OC)c(-c2cc(C3CCN(c4cc(Cl)nc(N)n4)CC3)[nH]n2)c1	VACV mCherry inh 12.6µM, VACV Venus inh inconclusive
CCC(CC)c1nn2c(N)c(/C=C3\C(C)=Nc4ccccc43)c(=O)nc2s1	AmpC no deterg 7.9µM
Cc1cc2cc(CNC(=O)Nc3ccccc3)ccc2[nH]1	AmpC no deterg 22µM (no result: VACV mCherry inh, VACV Venus inh)
Cc1nn(-c2ccccc2)c(N2CCCC2)c1/C=N/NC(=O)c1ccccc1O	none
CSc1nnc(CNC(=O)/C=C/c2ccccc2Cl)n1-c1ccc(F)cc1	none (no result: AmpC no deterg, AMA1 RON2 block, AmpC inh detg, SARS PLpro yeast)
Cc1cccc(NC(=O)CN(C)S(=O)(=O)c2cnc[nH]2)c1	none (no result: VACV mCherry inh)
O=[N+]([O-])c1ccccc1N/N=C/c1cccc(O)c1O	none (no result: VACV mCherry inh, VACV Venus inh)
CS(=O)(=O)Nc1cccc(C2=NN(S(C)(=O)=O)C(c3ccc4c(c3)OCO4)C2)c1 (stereo not given)	AmpC no deterg 39.8µM
Nc1nc(N)c2cc(Sc3cccc(C(F)(F)F)c3)ccc2n1	VACV mCherry inh 7.1µM, VACV Venus inh 5µM (no result: AmpC no deterg, AmpC inh detg, SARS PLpro yeast)
COc1cccc(OC)c1CN1CCC2(CCC(CNC(=O)c3ccccc3)O2)CC1 (stereo not given)	none (no result: AmpC no deterg, AMA1 RON2 block, AmpC inh detg, SARS PLpro yeast)
CC(=O)OC[C@]12CCC(C)=C[C@H]1O[C@@H]1[C@H](O)[C@@H](OC(C)=O)[C@@]2(C)[C@]12CO2	VACV mCherry inh inconclusive, VACV Venus inh 3.16µM
CC1CC(=O)c2c(cc3c(-c4c(O)cc(O)c5c(O)c6c(cc45)OC(C)CC6=O)c(O)cc(O)c3c2O)O1 (stereo not given)	VACV mCherry inh 10µM, AMA1 RON2 block inconclusive, VACV Venus inh 14µM
NS(=O)(=O)c1ccc(CCNC(=O)c2ccccc2OCc2ccc(F)cc2)cc1	AmpC no deterg 11.2µM, AmpC inh detg inconclusive
CCOC(=O)/C(=C\c1cccnc1)C(=O)c1cc(C(C)=O)c(Nc2ccccc2)s1	VACV mCherry inh 12.6µM, VACV Venus inh 11.2µM
O=[N+]([O-])c1cccc(N/N=C/c2cccc(O)c2O)c1	VACV mCherry inh inconclusive, AmpC no deterg 16µM, VACV Venus inh inconclusive
COc1ccccc1NC(=O)CSc1oc(-c2ccc(F)cc2)nc1S(=O)(=O)c1ccc(Br)cc1	VACV mCherry inh 14µM, VACV Venus inh inconclusive (no result: AmpC no deterg, AMA1 RON2 block, SARS PLpro yeast)
CCOC(=O)NCc1ccc2[nH]c(C)cc2c1	VACV mCherry inh inconclusive, AmpC inh detg inconclusive
CCOC(=O)/C(=C\c1ccccc1)C(=O)c1cc(C(C)=O)c(Nc2ccccc2)s1	none
CC(=O)OC(C)CS(=O)(=O)c1ccccc1 (stereo not given)	VACV mCherry inh 7.9µM, AmpC inh detg inconclusive, VACV Venus inh 7.9µM
CCCn1c(=O)c(Cc2ccccc2)c(O)c2ccccc21	none (no result: VACV mCherry inh)
COc1ccc(N/N=C(/C(N)=O)C2=NC(C)(C)Cc3ccccc32)cc1	VACV mCherry inh 14µM, VACV Venus inh inconclusive
CC(=O)Nc1cc(O)c2nonc2c1O	VACV mCherry inh 11µM, VACV Venus inh 3.5µM (no result: AmpC no deterg, AMA1 RON2 block, AmpC inh detg, SARS PLpro yeast)
COc1cccc(CN2CCC3(CCC(CNC(=O)c4ccccc4)O3)CC2)c1 (stereo not given)	none (no result: AmpC no deterg, AMA1 RON2 block, AmpC inh detg, SARS PLpro yeast)
CCCC(=O)N(c1ccc2oc(=O)sc2c1)S(=O)(=O)c1ccccc1	AmpC no deterg 10µM, AmpC inh detg inconclusive (no result: VACV mCherry inh)
Nc1nc(N)c2cc(Sc3ccc(Cl)cc3)ccc2n1	VACV mCherry inh inconclusive, VACV Venus inh 6.3µM (no result: AmpC no deterg, AmpC inh detg, SARS PLpro yeast)
CCCCCCNc1ccc(/C=C/c2ccnc3ccccc23)cc1	none (no result: AmpC no deterg, AMA1 RON2 block, AmpC inh detg, SARS PLpro yeast)
CCc1ccccc1NC(=O)C1(C)Cc2ccccc2C(=O)O1 (stereo not given)	none (no result: AmpC no deterg, AMA1 RON2 block, SARS PLpro yeast)
COc1ccc(C)cc1NC(=O)CN(C)S(=O)(=O)c1cccs1	AmpC inh detg inconclusive (no result: VACV mCherry inh)
CC(=O)Oc1cc(C(=O)OCC(=O)N2CCc3ccccc3C2)cc(OC(C)=O)c1OC(C)=O	AMA1 RON2 block 0.32µM (no result: AmpC inh detg)

From PubChem
